From PubChem BioAssay AID686979 (National Center for Advancing Translational Sciences (NCATS), 2013)
About 50,000 (12%) of roughly 420,000 compounds were called active. Where a call stands in place of a potency, no number is given. Roughly 26% stayed inconclusive and do not appear here. This is one part of a sample in which actives are shown more often than they occur. The call rests on the fitted dose curve; in most records, active means well fitted inhibition curve with a large enough effect; inconclusive means small, poorly fitted or top-dose-only effect; inactive means flat fitted curve, though single readings scatter.

Test: qHTS for Inhibitors of human tyrosyl-DNA phosphodiesterase 1 (TDP1): qHTS in cells in presence of CPT; further: nearly all actives have a fitted effect of over 55% in size
Details: chicken DT40 Tdp1-/-;hTDP1 cells + 20 nM CPT, ATP luminescence, 48 h; series mostly up to 46.2 µM
Outline: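 Chicken DT40 Tdp1-/- cells complemented with human TDP1, 400 cells/well, exposed to compounds plus 20 nM camptothecin for at least 48 h at 37 C; viability read as ATP content by CellTiter-Glo luminescence.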
Potency means the concentration at half of the fitted maximal effect.

Row | SMILES | Potency
1 | CCOc1ccc(C(=O)NC(=S)Nc2ccc(NC(=O)C(C)C)cc2)cc1[N+](=O)[O-] | inactive
2 | O=S(=O)(Nc1n[nH]c(C(F)(F)F)n1)c1ccccc1 | inactive
3 | O=C(CCc1ccccc1F)N1CCN(c2ccccc2)CC1 | inactive
4 | Cc1cc(C)nc(-n2nc(C)cc2NC(=O)c2ccc(F)cc2F)n1 | 4.11 µM (active)
5 | N#CCCN(C(=O)COC(=O)c1ccc(S(=O)(=O)N2CCCCCC2)cc1)c1ccccc1 | inactive
6 | C=C(C)CNC(=S)/N=c1\scc(C)n1CC | 18.4 µM (active)
7 | CCN(CCN(C)C)C(=O)c1ccc2nc(C)c(N(C)C(=O)CCc3ccccc3)n2c1 | inactive
8 | O=C(CN1C(=O)NC2(CCc3ccccc32)C1=O)NC1CCCCC1 (stereo unspecified) | inactive
9 | Cc1ccc(NC(=O)C(C)c2cccc(C(=O)c3ccccc3)c2)cc1 (stereo unspecified) | 14.6 µM (active)
10 | COc1c(C)cccc1C(=O)Nc1cc(Cl)ccc1N1CCOCC1 | inactive
11 | O=C(C[C@H]1CC[C@@H](NC(=O)c2ccncc2)[C@@H](CO)O1)NCC1CC1 | inactive
12 | Cc1[nH]n(-c2ccccc2)c(=O)c1CCOC(=O)c1ccc(C(F)(F)F)cc1 | inactive
13 | Cc1ccc2oc(=O)ccc2c1 | inactive
14 | CCOC(=O)C1=C(c2ccc(OC)cc2)C(=O)c2ccccc2C1=O | 1.16 µM (active)
15 | O=C(Nc1ccc(S(=O)(=O)N2CCOCC2)cc1)C1CCN(S(=O)(=O)c2ccc(Cl)cc2)CC1 | 16.4 µM (active)
16 | COc1ccc(NC(=O)CC2SC(N3CCCCC3)=NC2=O)cc1OC (stereo unspecified) | inactive
17 | Oc1ccc(-c2cccc(-c3ccc(O)cc3)c2)cc1 | inactive
18 | CCS(=O)(=O)N1CCN(C(=O)c2cccs2)CC1 | inactive
19 | COc1ccc(NC(=O)c2oc3ccc(S(=O)(=O)N4CCOCC4)cc3c2C)cc1 | 11.6 µM (active)
20 | O=c1ccc(S(=O)(=O)N2CCCC2)cn1Cc1nc(-c2ccccc2)no1 | inactive
21 | CCCc1nc(N2CCN(C)CC2)c2sc(=S)n(-c3ccccc3)c2n1 | 18.4 µM (active)

Row | SMILES | Potency
22 | CCS(=O)(=O)Nc1cc(C(=O)OC)ccc1C(=O)OC | inactive
23 | COc1cc(Cl)c(C)cc1NC(=O)CN1CCCCCC1 | inactive
24 | O=c1[nH]oc(O)c1-c1ncc(C(F)(F)F)cc1Cl | inactive
25 | COC(=O)c1ccc(S(=O)(=O)N2CCC(c3nc4ccccc4o3)CC2)cc1 | inactive
26 | CC(OC(=O)c1cc2ccccc2o1)C(=O)Nc1ccc(N2CCOCC2)cc1 (stereo unspecified) | inactive
27 | CSCC(=O)N1CCCC(C(=O)c2cc(F)ccc2F)C1 (stereo unspecified) | inactive
28 | COC(=O)c1ccc(COC(=O)c2cnc(Cl)c(Cl)c2)cc1 | inactive
29 | CCOc1ccc(C(=O)NC2CCN(C(=O)Nc3ccccc3OC)CC2)cc1 | inactive
30 | O=C(O)CCCCOn1ccnc1 | inactive
31 | O=C1Nc2cc(Cl)c(Cl)cc2N(O)N1c1cc(Cl)cc(Cl)c1 | inactive
32 | Cc1nnsc1C(=O)N/N=C/c1ccccc1Cl | inactive
33 | O=C(c1ccc2c(c1)C(=O)N(Cc1ccncc1)C2=O)N1CCN(S(=O)(=O)c2ccc(OC(F)(F)F)cc2)CC1 | inactive
34 | Cn1nccc1C(=O)NC1CCCc2c1cnn2-c1ccccc1F (stereo unspecified) | 4.61 µM (active)
35 | Cc1ccc(C)c(N2CCN(S(=O)(=O)c3ccc4c(c3)C(C(C)C)C(=O)N4)CC2)c1 (stereo unspecified) | 20.6 µM (active)
36 | CCC1CCCCN1C(=S)NC(=O)c1ccco1 (stereo unspecified) | inactive
37 | CCOCc1nnc(NC(=O)CCC2CCCCC2)s1 | inactive
38 | COc1ccc(COC(=O)NC(C(=O)O)c2ccccc2)cc1 (stereo unspecified) | inactive
39 | Cc1c(C#N)c(NC(=O)c2ccccc2)n(Cc2ccccc2)c1C | inactive
40 | CCOCCn1c(C(C)C)nc2ccccc21 | inactive
41 | CC1CCCCN1CCCNC(=O)Cn1ncc2c([nH]c3ccccc32)c1=O (stereo unspecified) | inactive
42 | CCc1ccc(NC(=O)c2cc(S(=O)(=O)N3CCCC(C)C3)cn2C)cc1 (stereo unspecified) | inactive

Row | SMILES | Potency
43 | CCc1nonc1NC(=O)c1oc2ccc(Cl)cc2c1C | inactive
44 | Nc1ccccc1Sc1cc(Cl)nnc1Cl | inactive
45 | COc1ccc(-c2ccc(CCC(=O)O)n2-c2ccc(O)cc2)cc1 | inactive
46 | O=[N+]([O-])c1ccc(C=Nc2ccc(Cl)cc2Cl)s1 | 6.51 µM (active)
47 | CCc1ccccc1OCC(=O)Nc1ccc(C)c(S(=O)(=O)N2CCCCCC2)c1 | 14.6 µM (active)
48 | Brc1cc(Br)c(Oc2cc(Br)c(Br)cc2Br)cc1Br | inactive
49 | O=C(Nc1ccc(N2CCOCC2)cc1)c1cccc2c(-c3ccc(F)c(F)c3)coc12 | inactive
50 | CC(=O)N1CCC2(CCCN(Cc3ccccc3)C2)CC1 | inactive
51 | Cc1cccn2c(=O)c(/C=C(\C#N)S(=O)(=O)c3ccc(Cl)cc3)c(N3CCC(C(N)=O)CC3)nc12 | inactive
52 | O=C(Nc1ccccc1N1CCOCC1)c1ccncc1 | inactive
53 | Cc1cccc2cc(CN(Cc3nnnn3Cc3ccccc3)C3CCCC3)c(=O)[nH]c12 | 20.6 µM (active)
54 | CCC(C)C(NC(=O)C1CCC(=O)N1C(=O)OCc1ccccc1)C(=O)NC(C(=O)N1CCCC1C(N)=O)C(C)CC (stereo unspecified) | inactive
55 | Clc1ccc(-c2csc(-c3ccncc3)n2)cc1 | inactive
56 | CC(C)(C)Nc1c(-c2cccs2)nc2ccccn12 | inactive
57 | Cc1cc(NC(=O)COC(=O)/C=C/c2ccc(C)o2)no1 | inactive
58 | COc1cc(/C=C/C(=O)OCC(=O)NC2CC2)cc(OC)c1OC | inactive
59 | Cc1cccc(N2CCN(c3ccc(C(N)=O)cc3[N+](=O)[O-])CC2)c1C | inactive
60 | CCn1c(C)c(C)c2cc(C(=O)NCCc3cc(OC)ccc3OC)ccc21 | 20.6 µM (active)
61 | CCc1ccccc1OCCSc1nc(-c2cccs2)nc2cc(=O)[nH]n12 | inactive
